From PubChem BioAssay (EPA / NIEHS) come the findings set out here.

Inconclusive results are not listed. The source made the active and inactive calls. How the source made its calls, unless noted: active means hit-call score of the fitted dose curve at least 0.9, where 1 is the maximum; inactive means score below 0.9.

For assay [1], the target named is human Retinoid X Receptor beta (RXRb), RXRB (gene 6257) (UniProt P28702). Kind of assay: ATG_RXRb_TRANS: Attagene TRANS-FACTORIAL HepG2 Assay for human Retinoid X Receptor beta (RXRb) (AID 2283013; active means hit-call score of the fitted dose curve at least 0.9, where 1 is the maximum). A digest of the protocol:
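Transfect HepG2 with GAL4-UAS multi-reporter constructs (chimeric NR-Gal4, TRANS format); dose compound 24 h; isolate RNA, RT-PCR, FAM primer extension, HpaI digest; quantify by capillary electrophoresis; positive direction vs DMSO.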

The target in assay [2] is human Thyroid Receptor alpha (THRa1), THRA (gene 7067) (UniProt P10827). Kind of assay: ATG_THRa1_TRANS: Attagene TRANS-FACTORIAL HepG2 Assay for human Thyroid Receptor alpha (THRa1) (AID 2283014; active means hit-call score of the fitted dose curve at least 0.9, where 1 is the maximum). In outline:
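First, HepG2 cells receive multiple GAL4-UAS reporter units and the chimeric receptor. They are then dosed for 24 h, after which RNA is reverse-transcribed, amplified, labelled, HpaI-cut and sized by capillary electrophoresis; gain relative to DMSO is scored.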

In assay [3] the target is human Vitamin D Receptor (VDR), VDR (gene 7421) (UniProt P11473). Kind of assay: ATG_VDR_TRANS: Attagene TRANS-FACTORIAL HepG2 Assay for human Vitamin D Receptor (VDR) (AID 2283022; active means hit-call score of the fitted dose curve at least 0.9, where 1 is the maximum). In outline:
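Fluorescence of labelled reporter cDNA fragments, resolved by capillary electrophoresis, gives mRNA induction after 24 h treatment of HepG2 cells carrying transfected Gal4-fusion reporter units. Activity is fitted in the positive direction with DMSO as baseline.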

Read-out in assay [4]: E-selectin (Homo sapiens) (UniProt P16581)
The assay is described as follows: BSK_3C_Eselectin: BioMAP Diversity Plus: 3C Assay for Eselectin Biomarker Activity (AID 2283015).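 Further: cell surface E-selectin protein quantified by ELISA 24 h after dosing.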 The note with it: primary human endothelial cells (HUVEC); actives raise or lower the signal. A digest of the protocol:
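Human vascular endothelium from umbilical vein is exposed to test chemicals for 24 h. E-selectin levels are read by ELISA and compared with DMSO controls.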

Read-out in assay [5]: Interleukin-1 alpha (IL1a), IL1A (gene 3552)
The assay is described as follows: BSK_BE3C_IL1a: BioMAP Diversity Plus: BE3C Assay for Interleukin-1 alpha (IL1a) Biomarker Activity (AID 2283016). The note with it: primary human bronchial epithelial cells; actives raise or lower the signal. A digest of the protocol: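 BE3C primary human bronchial epithelium; cpd 24 h; IL-1a by ELISA; bidirectional fit vs DMSO; parallel SRB (0.1% SRB, 10% TCA fix, 560 nm) for cytotoxicity.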

Read-out in assay [6]: Monocyte Chemoattractant Protein-1 (MCP1), CCL2 (gene 6347)
Kind of assay: BSK_3C_MCP1: BioMAP Diversity Plus: 3C Assay for Monocyte Chemoattractant Protein-1 (MCP1) Biomarker Activity (AID 2283017). The note with it: primary human endothelial cells (HUVEC); actives raise or lower the signal. In outline: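 Endothelial cells from human umbilical vein are dosed with chemical, cultured 24 h, then assayed for MCP-1 by ELISA; both increases and decreases are modelled against DMSO controls.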

Read-out in assay [7]: Monocyte Chemoattractant Protein-1 (MCP1), CCL2 (gene 6347)
Kind of assay: BSK_4H_MCP1: BioMAP Diversity Plus: 4H Assay for Monocyte Chemoattractant Protein-1 (MCP1) Biomarker Activity (AID 2283018). The note with it: primary human endothelial cells (HUVEC); actives raise or lower the signal. A digest of the protocol:
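ELISA read-out of MCP-1 from human vascular endothelial primary cells taken at 24 hours after compound exposure. Activity was fitted in both directions relative to DMSO, which served as negative control.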

Read-out in assay [8]: Human Leukocyte Antigen - DR isotype (HLADR), HLA-DRA (gene 3122)
Kind of assay: BSK_3C_HLADR: BioMAP Diversity Plus: 3C Assay for Human Leukocyte Antigen - DR isotype (HLADR) Biomarker Activity (AID 2283019).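 Further: ELISA of cell-surface HLA-DR on HUVEC 24 h after dosing.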 To be noted: primary human endothelial cells (HUVEC); actives raise or lower the signal. In outline: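 Endothelial cells from human umbilical vein are treated with test chemical; after 24 h, HLA-DR levels are measured by ELISA. Data are fitted in both directions using DMSO as the baseline.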

Read-out in assay [9]: Interleukin-8 (IL8), CXCL8 (gene 3576)
The assay is described as follows: BSK_3C_IL8: BioMAP Diversity Plus: 3C Assay for Interleukin-8 (IL8) Biomarker Activity (AID 2283020). The note with it: primary human endothelial cells (HUVEC); actives raise or lower the signal. In outline: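 ELISA read-out of IL-8 from human umbilical vein endothelium, measured 24 h after chemical dosing. Activity is expressed relative to DMSO negative control, with both increases and decreases fitted.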

Read-out in assay [10]: Monokine induced gamma interferon (MIG), CXCL9 (gene 4283)
The assay is described as follows: BSK_3C_MIG: BioMAP Diversity Plus: 3C Assay for Monokine induced gamma interferon (MIG) Biomarker Activity (AID 2283021). The note with it: primary human endothelial cells (HUVEC); actives raise or lower the signal. In outline:
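Read-out is ELISA detection of MIG on human umbilical vein endothelial cells, taken 24 h after dosing. Gain or loss of signal was scored relative to DMSO controls using bidirectional curve fitting.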

The nature of assay [11]: BSK_3C_SRB: Viability Assessment in the BioMAP Diversity Plus: 3C Assay (AID 2283023).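 Further: fitted both ways against DMSO so a hit may be signal rise or drop.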 The note with it: primary human endothelial cells (HUVEC). A digest of the protocol: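 Cells were dosed with chemical, cultured 24 h, fixed with 10% TCA, stained with 0.1% SRB and read at 560 nm. Human umbilical vein endothelium was used; DMSO served as negative control and baseline.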

Read-out in assay [12]: Matrix Metallopeptidase 1 (MMP1), MMP1 (gene 4312)
Kind of assay: BSK_BE3C_MMP1: BioMAP Diversity Plus: BE3C Assay for Matrix Metallopeptidase 1 (MMP1) Biomarker Activity (AID 2283024). To be noted: primary human bronchial epithelial cells; actives raise or lower the signal. A digest of the protocol:
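Human bronchial epithelial cells (BE3C system) exposed to compound for 24 h; MMP1 then quantified by ELISA. Activity was fitted in both directions relative to DMSO.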

A short description of assay [13]: BSK_3C_Vis: BioMAP Diversity Plus: 3C Assay for Morphology Visualization (AID 2283025).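 Further: fitted both ways so gain or loss versus DMSO counts.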 To be noted: primary human endothelial cells (HUVEC). In outline: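 Chemicals were added to primary human umbilical vein endothelium, cells were incubated 24 h, and morphology was then visualized by light microscopy. Gain or loss of signal was fitted bidirectionally relative to DMSO.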

Read-out in assay [14]: Pselectin, SELP (gene 6403)
The assay is described as follows: BSK_4H_Pselectin: BioMAP Diversity Plus: 4H Assay for Pselectin Biomarker Activity (AID 2283026). To be noted: primary human endothelial cells (HUVEC); actives raise or lower the signal. A digest of the protocol: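 ELISA read-out of P-selectin on human umbilical vein endothelium after 24 h of dosing. Values derive from bidirectional fitting relative to DMSO. Parallel SRB protein staining flagged overt cytotoxicity.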

Assay [15] is described as follows: BSK_4H_SRB: Viability Assessment in the BioMAP Diversity Plus: 4H Assay (AID 2283027).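 Further: cells exposed to compound for 24 h before staining.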 The note with it: primary human endothelial cells (HUVEC). A digest of the protocol:
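Absorbance at 560 nm of SRB-stained total protein served as the viability read-out in confluent primary human umbilical vein endothelium 24 h after chemical treatment. Curves were fitted bidirectionally against DMSO as negative control.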

The nature of assay [16]: BSK_BE3C_SRB: Viability Assessment in the BioMAP Diversity Plus: BE3C Assay (AID 2283028). The note with it: primary human bronchial epithelial cells. A digest of the protocol:
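Overt cytotoxicity was assessed as total protein in confluent human primary bronchial epithelial cultures 24 h after chemical addition, using 0.1% sulforhodamine B staining read at 560 nm.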

Read-out in assay [17]: Thrombomodulin, THBD (gene 7056)
The assay is described as follows: BSK_3C_Thrombomodulin: BioMAP Diversity Plus: 3C Assay for Thrombomodulin Biomarker Activity (AID 2283029). The note with it: primary human endothelial cells (HUVEC); actives raise or lower the signal. A digest of the protocol: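 Read-out is ELISA of thrombomodulin on human umbilical vein endothelium 24 h after chemical dosing. Gain or loss of signal is scored relative to DMSO. Overt cytotoxicity is checked in parallel cultures by sulforhodamine B staining.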

Read-out in assay [18]: Urokinase-type plasminogen activator receptor (uPAR), PLAUR (gene 5329)
The assay is described as follows: BSK_4H_uPAR: BioMAP Diversity Plus: 4H Assay for Urokinase-type plasminogen activator receptor (uPAR) Biomarker Activity (AID 2283030). The note with it: primary human endothelial cells (HUVEC); actives raise or lower the signal. In outline: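 Chemicals are dosed onto human vascular endothelial primary cells (umbilical vein). After 24 h, uPAR is read by ELISA. Gain or loss of signal is fitted relative to DMSO.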

Read-out in assay [19]: Vascular endothelial growth factor receptor 2 (Homo sapiens) (UniProt P35968)
The assay is described as follows: BSK_4H_VEGFRII: BioMAP Diversity Plus: 4H Assay for Vascular endothelial growth factor receptor 2 (VEGFR2) Biomarker Activity (AID 2283031). The note with it: primary human endothelial cells (HUVEC); actives raise or lower the signal. A digest of the protocol: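 VEGFRII levels on human vascular endothelial primary cells were determined by ELISA at 24 hours post-dosing, with gain- or loss-of-signal fitted against DMSO controls.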

Sequence of E-selectin (Homo sapiens) (P16581 whole entry, looked up): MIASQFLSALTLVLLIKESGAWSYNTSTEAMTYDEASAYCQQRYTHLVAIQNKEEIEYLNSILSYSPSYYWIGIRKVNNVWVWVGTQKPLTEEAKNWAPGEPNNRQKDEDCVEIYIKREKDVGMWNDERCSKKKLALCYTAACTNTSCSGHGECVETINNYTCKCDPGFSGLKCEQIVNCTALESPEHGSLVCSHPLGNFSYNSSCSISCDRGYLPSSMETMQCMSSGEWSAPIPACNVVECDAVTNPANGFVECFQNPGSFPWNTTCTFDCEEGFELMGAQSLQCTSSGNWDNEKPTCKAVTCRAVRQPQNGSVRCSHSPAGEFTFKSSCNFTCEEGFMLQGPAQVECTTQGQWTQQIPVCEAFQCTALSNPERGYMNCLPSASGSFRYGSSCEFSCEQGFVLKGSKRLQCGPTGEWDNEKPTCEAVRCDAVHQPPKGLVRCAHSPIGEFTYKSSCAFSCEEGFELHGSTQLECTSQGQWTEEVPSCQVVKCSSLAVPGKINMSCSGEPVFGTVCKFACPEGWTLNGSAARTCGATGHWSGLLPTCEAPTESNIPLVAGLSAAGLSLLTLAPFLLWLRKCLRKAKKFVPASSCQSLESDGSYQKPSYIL
Sequence of human Thyroid Receptor alpha (THRa1), THRA (gene 7067) (P10827 whole entry, looked up, the tested form may be a part): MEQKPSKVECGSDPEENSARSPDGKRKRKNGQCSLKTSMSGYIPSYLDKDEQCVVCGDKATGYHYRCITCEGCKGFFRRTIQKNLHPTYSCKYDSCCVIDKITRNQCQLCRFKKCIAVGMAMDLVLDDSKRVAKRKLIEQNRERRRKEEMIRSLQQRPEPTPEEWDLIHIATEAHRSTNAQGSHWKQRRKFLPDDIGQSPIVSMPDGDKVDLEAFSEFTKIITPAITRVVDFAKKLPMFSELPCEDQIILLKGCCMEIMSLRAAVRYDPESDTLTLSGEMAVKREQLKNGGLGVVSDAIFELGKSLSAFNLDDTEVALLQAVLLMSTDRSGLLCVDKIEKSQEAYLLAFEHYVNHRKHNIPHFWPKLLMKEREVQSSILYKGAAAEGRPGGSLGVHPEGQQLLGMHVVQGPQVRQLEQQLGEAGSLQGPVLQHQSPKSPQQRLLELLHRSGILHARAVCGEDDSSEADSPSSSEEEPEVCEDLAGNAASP
Sequence of human Vitamin D Receptor (VDR), VDR (gene 7421) (P11473 whole entry, looked up, the tested form may be a part): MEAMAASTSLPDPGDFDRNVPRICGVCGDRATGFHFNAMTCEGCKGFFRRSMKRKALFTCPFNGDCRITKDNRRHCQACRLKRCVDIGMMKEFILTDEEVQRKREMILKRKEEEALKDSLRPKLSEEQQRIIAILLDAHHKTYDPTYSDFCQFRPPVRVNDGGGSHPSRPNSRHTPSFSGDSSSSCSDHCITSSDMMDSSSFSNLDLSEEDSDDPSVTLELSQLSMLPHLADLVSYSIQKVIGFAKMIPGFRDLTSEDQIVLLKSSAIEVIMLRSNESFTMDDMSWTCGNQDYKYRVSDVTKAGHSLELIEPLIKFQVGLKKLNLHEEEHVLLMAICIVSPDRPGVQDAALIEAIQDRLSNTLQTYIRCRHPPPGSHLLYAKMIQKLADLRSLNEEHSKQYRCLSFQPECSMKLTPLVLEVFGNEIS
Sequence of human Retinoid X Receptor beta (RXRb), RXRB (gene 6257) (P28702 whole entry, looked up, the tested form may be a part): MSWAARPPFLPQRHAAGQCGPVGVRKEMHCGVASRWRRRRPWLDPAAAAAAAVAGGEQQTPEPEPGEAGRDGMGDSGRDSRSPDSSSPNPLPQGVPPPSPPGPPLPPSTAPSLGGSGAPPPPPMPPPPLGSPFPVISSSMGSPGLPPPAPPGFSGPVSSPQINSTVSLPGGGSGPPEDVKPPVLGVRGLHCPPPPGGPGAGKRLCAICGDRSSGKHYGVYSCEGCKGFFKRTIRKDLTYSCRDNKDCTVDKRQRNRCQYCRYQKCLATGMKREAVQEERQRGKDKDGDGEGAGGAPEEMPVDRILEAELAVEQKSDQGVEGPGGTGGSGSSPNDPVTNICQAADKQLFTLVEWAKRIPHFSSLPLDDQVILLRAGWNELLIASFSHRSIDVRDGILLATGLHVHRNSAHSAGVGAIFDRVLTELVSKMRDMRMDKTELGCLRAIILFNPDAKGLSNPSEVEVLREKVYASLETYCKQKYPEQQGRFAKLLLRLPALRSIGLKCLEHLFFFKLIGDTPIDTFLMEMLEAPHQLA

`Cc1cc(S(=O)(=O)O)ccc1N=Nc1c(O)ccc2ccccc12`: the result in [1], in assay [2] and in assay [3] was inactive.
With `COc1ccc(COC(C)=O)cc1`, in assay [2], the call was inactive.
Take `C=C(C)C(=O)OCCOCCOCCOCCOC(=O)C(=C)C`: the outcome in assay [4], in assay [5], in assay [6], in [7], in [8] and in [9] was inactive. Further, the result in [10], in assay [11], in assay [12], in [13], in [14] and in assay [15] was inactive. Moreover, the result in assay [16], in assay [17], in [18] and in assay [19] was inactive.
`CCOC(=O)C1OC1c1ccccc1` (stereo not drawn): in assay [3], the call was inactive.
On to `CC1(C)O[C@@H]2[C@@H](CO[C@@]3(COS(N)(=O)=O)OC(C)(C)O[C@@H]23)O1`, for which, in assay [2], the molecule was classed as inactive.
For `CCC(C)=O`, the molecule was classed as inactive in assay [2].
Consider `CC/C=C\CCOC(=O)CC`, for which the call in assay [2] was inactive.
`CCCC1O[C@@H]2C[C@H]3[C@@H]4CCC5=CC(=O)C=C[C@]5(C)[C@H]4[C@@H](O)C[C@]3(C)[C@]2(C(=O)CO)O1` (stereo partly drawn): the molecule was called inactive in assay [3].
`CC(C)Nc1nc(N)nc(Cl)n1`: the result in assay [2] and in assay [3] was inactive.
In the case of `OCCCCC(O)CO` (stereo not drawn), the result in assay [2] was inactive.
A word on the AC50: it is the concentration at which the activity in the assay is half-maximal. In the case of `C[C@@H]1CCN(C(=O)[C@H](CCCN=C(N)N)NS(=O)(=O)c2cccc3c2NC[C@H](C)C3)[C@@H](C(=O)O)C1`, the result in assay [4], in [5], in [6], in assay [7], in assay [8] and in [9] was inactive. Moreover, the outcome in assay [10], in assay [11], in [13], in [14], in [15] and in assay [16] was inactive. For the same molecule, the outcome in assay [17], in assay [18] and in assay [19] was inactive. In addition, in [12], the AC50 is 0.0398 µM (active).
Take `O=Cc1ccccc1S(=O)(=O)O`: in [3], the molecule was classed as inactive.
In the case of `COc1ccccc1N=Nc1c(S(=O)(=O)O)cc2cc(S(=O)(=O)O)cc(NC(C)=O)c2c1O`, the outcome in assay [1] and in [3] was inactive.
Regarding `OC[C@H]1O[C@@H](Oc2ccc(O)cc2)[C@H](O)[C@@H](O)[C@@H]1O`, in assay [3], the call was inactive.
On the same count and under the same terms, with `COc1ccc(N=Nc2cc(C)c(N=Nc3ccc(S(=O)(=O)O)cc3)cc2OC)cc1` the entry was “inactive”.
Regarding `CCN(CC)C(=O)N(CC)CC`, the call in assay [2], in assay [4], in assay [5], in [6], in [7] and in assay [8] was inactive. Moreover, the result in assay [9], in assay [10], in assay [3], in [11], in [12] and in assay [13] was inactive. For the same molecule, the outcome in assay [14], in [15], in [16], in [17], in [18] and in assay [19] was inactive.
`COCCOC(=O)c1ccccc1C(=O)OCCOC`: the molecule was called inactive in [3].
